# Over roughly 25,000 sequences, “ln(normalized median fluorescence intensity)” has its median near 9.3; the highest 2% begin near 10. Shown is part of a subset that was picked to be rich in the highest values.
# Test system: PF3D7_0420300 AP2 domain 1 (GST-tagged)
# Test: gcPBM binding intensity (ln(normalized median fluorescence intensity)); higher = stronger DNA binding
# Outline: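 GST-tagged P. falciparum DNA-binding domains produced in E. coli were incubated for 1 h on an Agilent 4 × 180k array of primer-extended double-stranded 36-bp intergenic genomic probes with negative controls. Binding intensity is the highest Masliner-normalised natural-log median intensity across replicate spots of either probe orientation, with bound protein detected by Alexa488 anti-GST antibody at 488 nm.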
row,Sequence,gcPBM binding intensity (ln)
1,AAAAAAAAAAGACACACACACATATTTATTTATATA [CACACA_site6484],9.93
2,AAAAATAAAAATTGCACACTAAAAAATTACGCACGA [CACACA_site3418],9.59
3,TATAAATAAATAAACACACACAAATAAAATAAAAAA [CACACA_site7623],10.1
4,AAAAAAAAAAGACACACACACAAATACAAATACATA [CACACA_site6334],10
5,AATATAATATAATATAGTACGTAAAAATATTATACA [XGTACX_site2170],9.47
6,AACATACAGAAACACACACACACACCCACACCCACA [CACACA_site493],10.3
7,TATATATGTATATATGGTACAGAATATTCTACATTA [XGTACX_site5077],9.23
8,ATATAACTCAAGGGCACACATATACCTTTCCTTTTT [CACACA_site4390],9.5
9,ATTATGCACCAACACACACACACACCCCTAAAAAAT [CACACA_site2568],10.3
10,AAAATGAATATAATGACGCACACTTAAAATTGTTAA [CACACA_site2509],9.29
11,TATTTTAATGAAGCATTTAAGGGAAAAAAAAAAAAA [TGCATGCA_negctrl_site606],8.85
12,TATACAGACAGACACACACACATATATATATATATA [CACACA_site1734],9.82
13,AAGAAAAAAATTTATACAAGAATTTTTTATTATTAA [TGCATGCA_negctrl_site587],8.9
14,ATAATTAACAAATACACACACACACGCCCACAAAAA [CACACA_site6389],10.2
15,ATTCATTCATATGTTACACACACACCCACCCATAAA [CACACA_site9066],10.2
16,TATATACACATATATACACACACATATATATATATA [CACACA_site9127],9.79
17,AGGAATATCGAAAACTGTACTTGTATGTTTCATAAA [XGTACX_site6143],9.02
18,CCTATAAATGCATTCACACATATATATTTATATTAT [CACACA_site6086],9.26
19,TATAAATAAAGCAGTACACACATTTATTTTAGATAC [CACACA_site7566],9.61
20,TTTTTATGAATTCTTTTGTTAATAATAATATGTTGT [TGCATGCA_negctrl_site198],9.19
21,TGGAGGTCAGTTCACAGTACCCAGAAACTCTACGAG [XGTACX_site2007],8.76
22,AAAAAAAAAAAAAGTACACACATACAGATAAATATA [CACACA_site5067],9.66
23,AGATATCTTGTGAAATAAAAAAAATAATTGCTTATA [CACACA_negctrl_site798],8.94
24,TTTATATAACAACAAAATGGAAATATATATGTATGT [TGCATGCA_negctrl_site98],9.53

row,Sequence,gcPBM binding intensity (ln)
1,AATAAATATATAAATACACACAAACATACATATATA [CACACA_site9340],9.96
2,ACATATACAAGACACACACACAACGTTTTAATAAAT [CACACA_site7017],10.2
3,AAATTAATTAAATATACACACATATATAAATATATA [CACACA_site391],9.38
4,TAATTTCTTATGTATTGTACAAATAATGTATGATAT [XGTACX_site270],9.2
5,CATACATACAAACACACACACATATAAATACATACA [CACACA_site4625],10.2
6,AAAAATAAATAAGACACACACAAAAAAAAAAAAAAA [CACACA_site1432],9.54
7,CATACACCCATACATACACACATACATACACCCATA [CACACA_site5124],9.78
8,CGCGCACCCAGACACACACACACACCGATATATATA [CACACA_site8687],10.2
9,GTATCAAAAGAATACACACACACATACATATATATA [CACACA_site3796],10.2
10,ATTTATTTATATAATACACACAAATATCTTAATGAA [CACACA_site6064],9.39
11,TATAAATATACACCCACACACATATATATATATATA [CACACA_site3745],9.66
12,AATAAATATATATTCACACACAAACATATATATATA [CACACA_site4023],9.71
13,GATAATACATAAATTTATAAGTGGAAGAATAAATAA [CACACA_negctrl_site698],9.32
14,ATATAGTAAATTGGTAGTACATAAAATGATTTTATG [XGTACX_site4143],9.26
15,TACAGACAGAAATGCACACACATATTTATATTTATA [CACACA_site7139],9.75
16,TTTCTATTTCCTTCACATCTTTTCATCTTTTTTTTT [CACACA_negctrl_site1110],9.71
17,CACAAATATATACATACACACATATATACGCATATA [CACACA_site395],9.72
18,TTTAGTGTTATAAAAAGTACATAATAATTCCTTTTC [XGTACX_site3208],8.95
19,TAAACAGACATATAAACACACATATAAACAGACATA [CACACA_site7214],9.91
20,AAAAAGGGTATTATTACACACACGTAAATATTAATA [CACACA_site101],9.61
21,TGAAAGAACCTGATTACACACATAAATTATATATAT [CACACA_site26],9.54
22,CTATATCATTTTCTAGCACACACATTGTTATTACCT [CACACA_site8204],9.84
23,ATATATATATATTACACACACACAAAAAAAATAAAG [CACACA_site118],10.4
24,TATAATATATATGTAACACACAAAAGTTATATACTT [CACACA_site2868],9.37

row,Sequence,gcPBM binding intensity (ln)
1,ACCTATTTCAAACACACACACACACCCACAAACATA [CACACA_site977],10.4
2,ACCGTGGGAGGACACACACACACACCCACATATATA [CACACA_site4339],10.2
3,AACATACACATATACACACACACATATATACATATA [CACACA_site1093],10.2
4,TATATATATATATATACATGCATACATATACATACA [TGCATGCA_site897],9.14
5,CACATACAGATATATACACACAAATATAAATACACA [CACACA_site6512],9.98
6,TATAAGAGAATATATACACACAAAAATAAATACAGT [CACACA_site5000],10.3
7,TAATATATATATATATGTACATATATATTATGTATA [XGTACX_site4690],9.07
8,TATATATATATAATAGTGCATAAATAAATATATAAA,9.28
9,TAATAATAGAGACACACACACATAGACATATAAATA [CACACA_site6729],10.2
10,AAAAAAAACGGACACACACACATACAAAATATATAT [CACACA_site4910],10.2
11,TTAATTAAATATTATACACACAAAAAAATAATTTTA [CACACA_site96],9.27
12,CACAAACAAAGACACACACACACACGCACAAAAATG [CACACA_site7193],10.1
13,AAAAAAAAAAAAAACACACACACAAGAGTATATAAA [CACACA_site6580],9.99
14,CAAAAAATTCAACACACACACACACCGATAAATAAA [CACACA_site8330],10.2
15,TACATATAAAAGTACACACACACACCCATATATATA [CACACA_site941],10.2
16,TATAGAAGCATTCACACACACACATACATACACATA [CACACA_site1466],10.2
17,AAAAAAAAAAATTACACACATACATATAATAATAAT [CACACA_site2193],9.85
18,CATACATATATTATTGCACACATATAAAATACCCCC [CACACA_site9292],10.3
19,AATAAATATAAATACACACCCATATATATATATATA [CACACA_site5436],9.45
20,ATAATATGAAATATAACACACATATATAAAAACATT [CACACA_site866],9.72
21,ATATATATATAGTGCACACTTAAGAATATAAAGAGG [CACACA_site1151],9.45
22,TTTTGTTAAAAAGATGTATATTTTATAAATATTTAT [CACACA_negctrl_site101],8.92
23,ATAAATATATATTTACGTACATATTATATATATATA [XGTACX_site6172],9.27
24,TATATATATATACCAACACACATACAGATATATATA [CACACA_site5060],9.7

row,Sequence,gcPBM binding intensity (ln)
1,CGCATACACAGACACACACACACATATAAATATGTA [CACACA_site6444],9.92
2,TACACAAAAATAAACACACACACATATATATATATA [CACACA_site1000],9.78
3,GCAAAATAAAGAAGCACACAAAAATGAAATATATAT [CACACA_site3651],9.59
4,ATAATATATATTAATACACACACACCGATATATATA [CACACA_site9261],10.1
5,TATATAAAGATATATACACACAAAAAAAAAAAAAAA [CACACA_site6778],9.32
6,GTTACACCAACAAACACACACACACCCACCCACAAA [CACACA_site2427],10.2
7,ATGGGACATATATATACACACATATATATATATATA [CACACA_site1202],9.46
8,ATGCATATATTTATGTGTACATATATTTGTAGGGGG [XGTACX_site6063],10.7
9,CAAACCCACGGACACACACACACAAAAATGATTAAA [CACACA_site5365],9.93
10,TAAATTAAAAAAAATACACACACACCGACACATATA [CACACA_site9084],10
11,CATACTCACCAACACACACACACACCCATATAGAAT [CACACA_site592],10.2
12,CATAAATACATACATACACACATATATATATATATA [CACACA_site2106],9.5
13,ATTTCATACAGACACACACACAAACAAACATATATA [CACACA_site979],10.1
14,CAACAAAATAAACACACACACACAAACACAAAAAAA [CACACA_site5806],10.3
15,TATATACACGCACATACACACAAATAAAAAAACACC [CACACA_site7578],9.93
16,TGTGCCCAAAATTATGCACACACCTAAAATTAATTT [CACACA_site2914],9.42
17,TTTTTTATTTTTTACATATTTAGCTCATATTTATAT [GTGCAC_negctrl_site491],9.44
18,ATAAATAAGATACGTACACACATATACAAAATATAC [CACACA_site3661],9.95
19,ATATATAAAATTATATGTACATATATCTATTTATAA [XGTACX_site3713],9.04
20,AATATGTGAATATAATCACACACAATACGGAAACAC [CACACA_site8875],10.1
21,AAAAAAAAAAAAAAAACACACAGAAATATATATATA [CACACA_site4611],9.55
22,AATGACAACCTTGTCACACATATATATATATATATA [CACACA_site5977],9.17
